Shown are actives, neighbours in structure and some others; about 4.1% of the full set was active somewhere.
DAX1 inh-1: inhibits human nuclear receptor DAX1 | 340,000 compounds, 0.99% hits | HEK293 Gal4-DAX1 luciferase reporter, luminescence | inhibition, % at 6.75 µM | AID 504766 | P51843;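 active means inhibition above the mean over all tested compounds plus 3 SD, cut at about 4.2% in these data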;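 further: 0% = DAX1-transfected cells with DMSO and 100% = empty-vector control cells with DMSO; inhibition shows as a rise in luminescence from relieved DAX1 repression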
DAX1 inh-2: blocks DAX1 repression of SF-1 activated StAR promoter; HEK293T StAR-luciferase reporter, SF-1/DAX-1 repression relief; inhibition, % at 6.8 µM; 370,000 compounds, 1.1% hits; AID 652010;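 active means inhibition above the mean over all tested compounds plus 3 SD, cut at about 3.6% in these data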;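 further: 0% = DAX-1 cells with DMSO and 100% = cells lacking DAX-1 with DMSO; higher inhibition means more luminescence from relief of DAX-1 repression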
ssDAF12 agonist: activates DAF-12 receptor from parasite S. stercoralis; HEK293 ssDAF-12/GRIP1 lit1-tk-luc reporter, luminescence; % of 3 µM dafachronic acid response; AID 652126; 370,000 compounds, 1% hits; activation, % at 6.8 µM;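 active means activation above the mean over all tested compounds plus 3 SD, cut at about 0.9% in these data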;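 further: 0% = DMSO-only wells and 100% = 3 µM delta7-dafachronic acid wells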
hgDAF-12 ag: activates the H. glycines DAF-12 receptor ligand-binding domain | HEK293 GAL4-hgDAF12 UAS-luciferase reporter, agonist luminescence; normalized to butyrate control | activation, % at 6.8 µM | 370,000 compounds, 1.8% hits;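 active means activation above a cutoff set at the mean of all screened compounds plus 3 SD, cut at about 10% in these data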;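 further: 0% = DMSO wells and 100% = sodium butyrate wells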
hcDAF-12 act: H. contortus DAF-12 activation, primary screen; HEK293 hcDAF-12 lit1-tk-luc reporter, luminescence; 0% DMSO, 100% Δ7-dafachronic acid; activation, % at 6.8 µM; 370,000 compounds, 1.4% hits; AID 652067;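 active means activation above the mean of all tested compounds plus 3 SD, cut at about 5.5% in these data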;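 further: 100% = response to 3 µM Δ7-dafachronic acid high control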
LXR ag: activates human LXR-beta, counter-screen for hcDAF-12 agonists; shares compounds with hcDAF-12 act; HEK293 Gal4-LXR tk-luc reporter, luminescence, 24 h; normalized: DMSO 0%, positive control 100%; activation, % at 6.8 µM; 3,400 tested, under 10 active; AID 743027;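 active means mean percent activation of the reporter above a cutoff set as the average over tested compounds plus their standard deviation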
Target sequence (P55055 whole entry, looked up, the tested form may be a part): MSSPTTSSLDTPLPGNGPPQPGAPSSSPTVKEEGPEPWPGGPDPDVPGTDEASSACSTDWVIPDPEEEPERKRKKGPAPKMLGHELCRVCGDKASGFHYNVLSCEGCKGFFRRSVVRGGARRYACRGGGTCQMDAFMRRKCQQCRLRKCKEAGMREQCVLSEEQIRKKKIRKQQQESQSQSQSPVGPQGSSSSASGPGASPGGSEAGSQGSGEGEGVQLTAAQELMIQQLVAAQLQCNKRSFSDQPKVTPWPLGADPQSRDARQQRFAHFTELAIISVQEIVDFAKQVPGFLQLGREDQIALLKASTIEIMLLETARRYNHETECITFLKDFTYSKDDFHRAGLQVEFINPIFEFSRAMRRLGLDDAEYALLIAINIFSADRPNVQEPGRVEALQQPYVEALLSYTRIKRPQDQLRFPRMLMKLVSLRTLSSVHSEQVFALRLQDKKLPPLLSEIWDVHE
hcDAF12 ag: hcDAF-12 agonism, confirmation assay. 3,400 compounds, 61% hits. HEK293 hcDAF-12 lit1-tk-luc reporter, luminescence; % of Δ7-dafachronic acid response. activation, % at 6.8 µM. AID 743032. shares compounds with hcDAF-12 act;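 active means mean activation across triplicate tests above the threshold derived from the earlier primary screen, cut at about 5.5% in these data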;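 further: 0% = DMSO only wells and 100% = 3 µM Δ7-dafachronic acid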
An asterisk follows results filed as active.

`C/C(=N\Nc1nc(C(=O)O)cs1)c1ccccc1` gave DAX1 inh-2 0, ssDAF12 agonist 0, hgDAF-12 ag 3 and hcDAF-12 act 0.
CCOc1ccccc1NC(=O)CNC(=O)N1CC(=O)Nc2ccccc21 was read as DAX1 inh-1 1, DAX1 inh-2 3, ssDAF12 agonist 0, hgDAF-12 ag 2, hcDAF-12 act 7.0*, LXR ag 0 and hcDAF12 ag 3.
`Cn1c(C(C#N)C(=O)c2ccco2)nc2ccccc21` (stereo not drawn) gave DAX1 inh-1 1, DAX1 inh-2 2, ssDAF12 agonist 1, hgDAF-12 ag 4, hcDAF-12 act 7.2*, LXR ag 0 and hcDAF12 ag 9.6*.
CCC(=O)N(CC)Cc1cc(=O)[nH]c2ccccc12 was read as DAX1 inh-1 3, DAX1 inh-2 1, ssDAF12 agonist 0, hgDAF-12 ag 5, hcDAF-12 act 6.8*, LXR ag 0 and hcDAF12 ag 4.
`Cc1cccc(-c2noc(-c3ccc(Cl)cc3[N+](=O)[O-])n2)c1` gave DAX1 inh-1 2, DAX1 inh-2 2, ssDAF12 agonist 0, hgDAF-12 ag 13*, hcDAF-12 act 8.9*, LXR ag 2 and hcDAF12 ag 7.7*.
CCCN1CCS(=O)(=O)N(Cc2cn(Cc3ccc(OC)cc3)nn2)C(C(=O)OC)C1 (stereo not drawn) was read as DAX1 inh-2 1, ssDAF12 agonist -1, hgDAF-12 ag 1 and hcDAF-12 act 0.
`O=C(Nc1nc2c(s1)CCCC2)Oc1ccccc1` gave DAX1 inh-1 1, DAX1 inh-2 0, ssDAF12 agonist -1, hgDAF-12 ag 1 and hcDAF-12 act 0.
Screening Cc1ccc(-c2cc(-c3ccc(F)cc3)n[nH]2)c(O)c1 returned DAX1 inh-1 12*, DAX1 inh-2 2, ssDAF12 agonist 4.8*, hgDAF-12 ag 18*, hcDAF-12 act 20*, LXR ag 2 and hcDAF12 ag 18*.
Screening CCc1ccc(/C=C/C(=O)C2C(=O)c3ccccc3C2=O)cc1 returned DAX1 inh-1 0, DAX1 inh-2 3, ssDAF12 agonist 1.0*, hgDAF-12 ag 7, hcDAF-12 act 8.8*, LXR ag 0 and hcDAF12 ag 5.9*.
`O=C(Nc1nc(-c2cccs2)c(-c2cccs2)s1)C1CCCC1` gave DAX1 inh-1 -1, DAX1 inh-2 0, ssDAF12 agonist -1, hgDAF-12 ag 5, hcDAF-12 act 8.1*, LXR ag 0 and hcDAF12 ag 1.
Screening O=S(=O)(c1ccc2nnn(OCc3ccccc3)c2c1)N1CCOCC1 returned DAX1 inh-1 0, DAX1 inh-2 1, ssDAF12 agonist -1, hgDAF-12 ag 0 and hcDAF-12 act -2.
Screening CCCCn1c(O)c2n(c1=O)Cc1ccccc1N=C2c1ccc(C)cc1 returned DAX1 inh-2 1, ssDAF12 agonist 0, hgDAF-12 ag 0, hcDAF-12 act 7.3*, LXR ag 0 and hcDAF12 ag 4.
`COc1ccc(Cl)cc1-c1cc(C(=O)NCc2cccc(C(F)(F)F)c2)[nH]n1` gave DAX1 inh-2 0, ssDAF12 agonist 0, hgDAF-12 ag -1 and hcDAF-12 act -3.
Screening COC(=O)C1CN(Cc2cn(CCOC(C)=O)nn2)CCS(=O)(=O)N1Cc1ccc(F)cc1 (stereo not drawn) returned DAX1 inh-2 0, ssDAF12 agonist -1, hgDAF-12 ag 0 and hcDAF-12 act 1.
For O=C(NCC(c1ccccc1)c1ccccc1)[C@H](Cc1ccccc1)NC1(C(=O)NC2CCCCC2)CCOCC1 the results were ssDAF12 agonist -1, hgDAF-12 ag 0 and hcDAF-12 act 1.
CCCC(C)NC(=O)Cc1ccccc1[N+](=O)[O-] (stereo not drawn) was read as DAX1 inh-1 1, DAX1 inh-2 1, ssDAF12 agonist 1.1*, hgDAF-12 ag 3, hcDAF-12 act 7.3*, LXR ag 0 and hcDAF12 ag 5.9*.
